Assay results from PubChem BioAssay (NCI).
About 83,000 compounds went through this panel and 20% of them were active in at least one assay; those are over-represented in the sample as a whole.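 Note: values are percent growth. 100 is the growth of untreated cells, values between 100 and 0 indicate rising inhibition; between -100 and 0 indicates cell death.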 Values without a mark were called inactive. Activity calls are given as the source filed them.

system: TK-10 renal; assay: NCI-60 one-dose screen, 48 h (100 = growth as untreated, 0 = no growth, -100 = all killed); settings: 10 µM unless noted
Experimental: Growth inhibition of the TK-10 human tumor cell line is measured as a screen for anti-cancer activity. Cells are grown in 96 well plates and exposed to the test compound for 48 hours. Compounds are tested at a single concentration, which is 10^-5 M for most compounds. The reported endpoint is percent growth (GI% or GIPRCNT), where numbers from 0 - 100% represent growth inhibition, and numbers from -100% - 0 represent cell death. For example, a value of 40 represents 60% growth inhibition. A value of 0 means no net growth occurred over the course of the experiment. A value of -40 indicates 40% of cells at the beginning of the experiment died by the end of the experiment. A value of -100 means all cells are dead at the end of the experiment.
NCI-60 Human Tumor Cell Lines Screen was performed using the standard one-dose NCI protocol, which is described in more detail at https://dtp.cancer.gov/discovery_development/nci-60/default.htm.
Compounds with GIPRCNT values below 10 were considered active. Activity score was based on GIPRCNT using the following formula: […]
Score is 0 for GIPRCNT values of 100 or above, 50 for GIPRCNT values of 0, and 100 for GIPRCNT values of -100.

Structure (SMILES) | growth
CCn1c(=O)c(C(=O)NCCCO)c(O)c2ccccc21 | 180%
Cc1ccc([C@H]2c3[nH]c4ccccc4c3C[C@H]3C(=O)N(CCCCCCC(=O)NO)CC(=O)N23)cc1 | 58.7%
CCSCC1CC(O)(c2ccccc2)C(c2ccccc2)C(c2ccc(F)cc2)O1 (stereo not given) | -15.4% (active)
CC(=O)O[C@@H]1CC2C(C)(C)CCCC2(C)C2=C1C(=O)C(C(C)C)=CC2=O (stereo not given in full) | 18.6%
CC(=O)NC1C(O[C@H]2C[C@H]3[C@@H]4CC=C5C[C@@H](O)CC[C@]5(C)[C@H]4CC[C@]3(C)[C@H]2[C@H](C)C(=O)CCC(C)C)OCC(O)C1O (stereo not given in full) | 60.4%
O=C(c1ccccc1)C1OC1C(=O)c1ccccc1 (stereo not given) | 36.9%
CCN(CC)c1ccc(/C=N/NC(=O)c2ccc(S(C)(=O)=O)cc2)c(O)c1 | 30.5%
CCNC(=O)c1ccc2c(c1)nc(-c1ccc(Cl)cc1)n2-c1cc(C(C)(C)C)[nH]n1 | 89.7%
COc1ccc(-c2cc(-c3ccc(OC)cc3)c3sc(=O)[nH]c3n2)cc1 | 89.8%
CC(C)c1ccc2c(c1)CCC1C2CCCC1(C)NCc1ccccc1 (stereo not given) | 95%
O=C1SCN(Cc2ccccc2)CN1Cc1ccccc1 | 111%
CCN(CC)c1cc(C)c(Cc2c(OC)ccc3ccccc23)cc1C | 95.6%
Clc1ccccc1CNc1c2ccccc2nc2ccccc12 | 42.5%
COc1cc(C2CC(c3cccc(Nc4ccnc5cc(Cl)ccc45)c3)=NN2C=O)cc(OC)c1OC (stereo not given) | 2.13% (active)
CCCCCCCC/C=C\CCCCCCCC(=O)OCCCCCC | 112%
COc1ccc(C(=O)OC2C(OC3C(O)COC(O[C@H]4C[C@H]5[C@@H]6CC=C7C[C@@H](O)CC[C@]7(C)[C@H]6CC[C@]5(C)[C@H]4[C@H](C)C(=O)CCC(C)C)C3OC(N)=O)OCC(O)C2O)cc1 (stereo not given in full) | -1.71% (active)
FC(F)(F)c1nn[nH]n1 | 111%
O=S(=O)(Cc1ccc(Cl)cc1Cl)c1ccc(Cl)cc1 | 32.6%
CCOc1cc(/C=N\NC(=O)C[N+](C)(C)C)ccc1O | 105%
CS(=O)(=O)c1ccc(C(=O)N/N=C/c2ccccc2O)cc1 | 45.8%

Structure (SMILES) | growth
C=CCOc1ccc2c(C)cc(=O)oc2c1 | 91.9%
C[C@@H]1CC2C3CCC4=CC(=O)C=C[C@]4(C)[C@@]3(Cl)[C@@H](O)C[C@]2(C)[C@@]1(OC(=O)c1ccco1)C(=O)CCl (stereo not given in full) | 95.6%
C[C@H](NC(=O)c1snnc1C1CC1)c1c(F)cccc1Cl | 129%
CCn1c(Cc2ccccc2Nc2c(Cl)cccc2Cl)nnc1SCC(=O)Nc1cccc(OC)c1 | 82.8%
CC[C@]1(O)C[C@H]2CN(CCc3c([nH]c4ccccc34)C(C(=O)OC)(c3cc4c(cc3OC)N(C)[C@H]3[C@@](O)(C(=O)OC)[C@H](OC(C)=O)[C@]5(CC)[C@@H]6C[C@@H]6CN6CC[C@]43[C@@H]65)C2)C1 (stereo not given in full) | 52.7%
O/N=C1\c2ccccc2-c2ccc(Br)cc21 | 108%
Cc1ccc(Nc2cc(Cl)c([N+](=O)[O-])cc2[N+](=O)[O-])cc1 | 15.5%
COc1ccc2[nH]cc(C3(c4c[nH]c5ccc(OC)cc45)C(=O)Nc4ccc(Cl)cc43)c2c1 | 107%
CCC1N=C(N)N=C(N)N1c1ccc(Cl)cc1 (stereo not given) | 97%
CC(=O)c1ccc(N2C(=O)c3ccc(Oc4ccccc4)cc3C2=O)cc1 | 105%
O=C(Nc1ccc(Br)cc1)c1ccc(Cl)c(Cl)c1 | 107%
CSC1=N/C(=C\c2cccc(OCc3ccc(Cl)cc3)c2)C(=O)N1 | 78.9%
C=CC(=O)N1CN(C(=O)C=C)CN(C(=O)C=C)C1 | -11.4% (active)
CCOC(=O)c1cc(N)nc2ccccc12 | 106%
CC(C)CC(=O)C(CCc1ccccn1)C(C)C (stereo not given) | 102%
COC(=O)c1ccc2c(c1)nc(-c1cc3ccccc3[nH]c1=O)n2-c1cc(C(C)(C)C)[nH]n1 | 113%
COc1cc2ncnc(Nc3ccc(S(=O)(=O)Nc4cc(C)on4)cc3)c2cc1OCCCN1CCN(c2ccc([N+](=O)[O-])cc2)CC1 | 103%
CC(C)(C)c1nn(-c2ccccc2)c2c1C(=O)CSC(c1ccccc1Cl)N2 (stereo not given) | 77.5%
CC1OC(n2c3ccccc3c3c4c(c5c6ccccc6[nH]c5c32)C(=O)N(CCN2CCOCC2)C4=O)CC(O)C1O (stereo not given) | 58.5%
O=C1Nc2ccccc2/C1=C\c1nc(C2CCN(S(=O)(=O)c3ccc(F)cc3)CC2)n2ccccc12 | 60.1%
